The source of these data is PubChem BioAssay (EPA / NIEHS).

What all share (conditions): mRNA level, 48 h; actives raise or lower the signal
Read-out in assay [1]: Interleukin 6 Receptor (IL6R), IL6R (gene 3570)
Briefly: LTEA_HepaRG_IL6R: Life Technologies and Expression Analysis (LTEA) Assay for Interleukin 6 Receptor (IL6R) using HepaRG (AID 2283510).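 For AC50: TaqMan qRT-PCR signal normalized to ACTB GAPDH and POLR2A housekeeping genes.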 The gist of the method:
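Differentiated human HepaRG cells, plated 48 h then switched to serum-free induction medium, were dosed in duplicate for 48 h at eight half-log concentrations up to 100 uM in 0.5% DMSO. IL6R mRNA quantified by qRT-PCR, normalized to ACTB/GAPDH/POLR2A; bidirectional fit versus DMSO.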

Read-out in assay [2]: Potassium channel subfamily K member 1 (KCNK1), KCNK1 (gene 3775)
Briefly: LTEA_HepaRG_KCNK1: Life Technologies and Expression Analysis (LTEA) Assay for Potassium channel subfamily K member 1 (KCNK1) using HepaRG (AID 2283511). The gist of the method: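 Differentiated human HepaRG cells in serum-free induction medium were exposed in duplicate for 48 h to 8 half-log concentrations up to 100 uM in 0.5% DMSO. KCNK1 mRNA was measured by TaqMan qRT-PCR, normalized to ACTB, GAPDH and POLR2A, and fitted bidirectionally versus DMSO.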

Read-out in assay [3]: Keratin 19 (KRT19), KRT19 (gene 3880)
Briefly: LTEA_HepaRG_KRT19: Life Technologies and Expression Analysis (LTEA) Assay for Keratin 19 (KRT19) using HepaRG (AID 2283512). The procedure, abridged: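 Gene-expression endpoint in the human liver line HepaRG after 48 h exposure to up to 100 uM test chemical with 0.5% DMSO vehicle; KRT19 mRNA by qRT-PCR, analyzed bidirectionally versus DMSO.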

Read-out in assay [4]: JUN Transcription Factor, JUN (gene 3725)
Briefly: LTEA_HepaRG_JUN: Life Technologies and Expression Analysis (LTEA) Assay for JUN Transcription Factor using HepaRG (AID 2283513). The procedure, abridged: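 Differentiated HepaRG cells were exposed to chemicals for 48 h in serum-free induction medium, 8 concentrations from 100 uM in half-log steps, 0.5% DMSO vehicle, in duplicate. JUN mRNA was quantified by TaqMan qRT-PCR, normalized to ACTB, GAPDH, POLR2A.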

Read-out in assay [5]: Lipase C (LIPC), LIPC (gene 3990)
In words: LTEA_HepaRG_LIPC: Life Technologies and Expression Analysis (LTEA) Assay for Lipase C (LIPC) using HepaRG (AID 2283514). The gist of the method:
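Differentiated human HepaRG cells in serum-free induction medium were exposed in duplicate for 48 h to eight concentrations (top 100 uM, half-log steps, 0.5% DMSO). LIPC mRNA was quantified by TaqMan qRT-PCR, normalized to ACTB, GAPDH and POLR2A, with bidirectional fitting versus DMSO.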

Read-out in assay [6]: Lipoprotein lipase (LPL), LPL (gene 4023)
Briefly: LTEA_HepaRG_LPL: Life Technologies and Expression Analysis (LTEA) Assay for Lipoprotein lipase (LPL) using HepaRG (AID 2283515). The gist of the method: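 Differentiated human HepaRG cells in serum-free induction medium were exposed in duplicate for 48 h to eight half-log concentrations (top 100 uM) in 0.5% DMSO. LPL mRNA was quantified by TaqMan qRT-PCR, normalized to ACTB, GAPDH and POLR2A.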

Read-out in assay [7]: MicroRNA 122 (MIR122), gene 406906
Briefly: LTEA_HepaRG_MIR122: Life Technologies and Expression Analysis (LTEA) Assay for MicroRNA 122 (MIR122) using HepaRG (AID 2283516). Note: the transcript read is the microRNA miR-122. The procedure, abridged:
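Differentiated human HepaRG cells were exposed 48 h in serum-free induction medium to eight half-log concentrations (top 100 uM, 0.5% DMSO). Transcript level was measured by TaqMan qRT-PCR, normalized to ACTB, GAPDH and POLR2A, and fitted bidirectionally versus DMSO.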

Read-out in assay [8]: matrix metalloproteinase-10 (MMP10), MMP10 (gene 4319)
Briefly: LTEA_HepaRG_MMP10: Life Technologies and Expression Analysis (LTEA) Assay for matrix metalloproteinase-10 (MMP10) using HepaRG (AID 2283517). The procedure, abridged: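 HepaRG, collagen I, ~100,000 cells/well; serum-free induction medium; 48 h exposure, duplicate, 8-pt half-log to 100 uM, 0.5% DMSO. Readout: TaqMan qRT-PCR, normalized to ACTB/GAPDH/POLR2A; bidirectional fit vs DMSO.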

Read-out in assay [9]: MYC, MYC (gene 4609)
Briefly: LTEA_HepaRG_MYC: Life Technologies and Expression Analysis (LTEA) Assay for MYC using HepaRG (AID 2283518). The gist of the method: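 Cells are thawed, plated and cultured 48 h, then treated for 48 h with test chemicals (eight half-log concentrations from 100 uM, 0.5% DMSO vehicle). RNA is isolated and MYC expression quantified by qRT-PCR against three housekeeping genes.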

Read-out in assay [10]: matrix metalloproteinase-3 (MMP3), MMP3 (gene 4314)
In words: LTEA_HepaRG_MMP3: Life Technologies and Expression Analysis (LTEA) Assay for matrix metalloproteinase-3 (MMP3) using HepaRG (AID 2283519). The gist of the method:
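Differentiated human HepaRG cells, plated 48 h on collagen I, were exposed in duplicate for 48 h in serum-free induction medium to eight half-log concentrations up to 100 uM in 0.5% DMSO. MMP3 mRNA was quantified by TaqMan qRT-PCR, normalised to ACTB, GAPDH and POLR2A.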

Structures are written as SMILES. Calls of active or inactive are those of the source. Rule for the calls: active = hit-call score of the fitted dose curve at least 0.9, where 1 is the maximum; inactive = score below 0.9.

What is called AC50 is the concentration giving half of the maximal activity seen.

In the case of `O=C1OC(c2ccc(O)cc2)(c2ccc(O)cc2)c2ccccc21`, the AC50 in assay [1] is 50 µM (active); in assay [5], 77.4 µM (active); in assay [6] it was 72.5 µM (active); in assay [7], 50 µM (active). Also, the compound was classed as inactive in [2], in [3], in [4], in assay [8], in assay [9] and in assay [10].
Consider `S=c1[nH]c2ccccc2s1`, for which the outcome in [1], in [2], in assay [3], in assay [4], in assay [5] and in assay [6] was inactive. The compound was classed as inactive in [7], in [8] and in [10].
On to `CCCCCCCC(=O)OC`, for which the outcome in assay [1], in assay [2], in assay [3], in assay [4], in assay [5] and in assay [7] was inactive. Also, the call in assay [8], in assay [9] and in assay [10] was inactive. In assay [6], the AC50 is 12.4 µM (active).
For `OCC(CO)n1cnc(-c2ccc(F)cc2)c1-c1ccnc(Oc2ccccc2)n1`, the call in [1], in [2], in [3], in [4], in [5] and in assay [6] was inactive. The compound was classed as inactive in assay [7], in [8] and in [9]. Besides, the AC50 in [10] was 13.5 µM (active).
Turning to `CN(C)C(=O)NC1(c2ccccc2)CCN(CCC[C@]2(c3ccc(Cl)c(Cl)c3)CCCN(C(=O)c3ccccc3)C2)CC1`, the AC50 in [1] is 17.2 µM (active); in [2] it was 16.1 µM (active); in [3], 20.7 µM (active); in assay [4], 20.2 µM (active); in assay [8] it was 19.4 µM (active); in [10], 18.2 µM (active). The result in assay [5], in assay [6] and in [7] was inactive.
For the compound `CC(C)COC(=O)CCCCC(=O)OCC(C)C`, the compound was called inactive in assay [1], in [2], in [3], in assay [4], in [5] and in assay [6]. Also, the compound was classed as inactive in [7], in [8] and in [10].
On to `CC(=O)CC(c1ccccc1)c1c(O)c2ccccc2oc1=O` (configuration not stated), for which the compound was called inactive in assay [1], in assay [2], in assay [3], in assay [4], in [5] and in assay [6]. In addition, the call in [7], in assay [8], in [9] and in [10] was inactive.
Take `CC(C)c1cccc(C(C)C)c1`: the outcome in assay [1], in assay [2], in [3], in [4], in assay [5] and in assay [6] was inactive. Besides, the call in assay [7], in assay [8] and in assay [10] was inactive.
With `CC1(C)C(=O)NC(=O)N1CO`, the call in assay [1], in assay [2], in assay [3], in [4], in assay [5] and in assay [6] was inactive. Moreover, the call in assay [7], in assay [8] and in assay [10] was inactive.
On to `O=NO`, for which the compound was classed as inactive in assay [1], in assay [2], in assay [3], in assay [4], in [5] and in assay [6]. Also, the outcome in [7], in [8], in assay [9] and in assay [10] was inactive.
Consider `CCCCC(CC)COC(=O)CCCCCCCC(=O)OCC(CC)CCCC` (configuration not stated), for which the result in [1], in assay [2], in assay [3], in assay [4], in assay [5] and in assay [6] was inactive. Also, the call in assay [7], in [8], in assay [9] and in [10] was inactive.
With `CCCCCCC(C=O)=Cc1ccccc1`, the compound was called inactive in assay [1], in assay [2], in assay [3], in [4], in assay [5] and in assay [6]. The result in [7], in [8], in [9] and in assay [10] was inactive.
In the case of `Cc1ccc(-c2cc(C(F)(F)F)nn2-c2ccc(S(N)(=O)=O)cc2)cc1`, the result in assay [1], in [2], in [3], in [5], in [7] and in assay [8] was inactive. The call in assay [10] was inactive. For the same compound, the results for the concentration at half-maximal activity (AC50) in assay [4], in assay [6] and in [9] were 83.4 µM (active), 87.4 µM (active) and 67.3 µM (active), respectively.
For `NC(=Nc1ccccc1)Nc1ccccc1`, the result in [1], in assay [2], in assay [3], in assay [4], in assay [5] and in [6] was inactive. Further, the outcome in [7], in assay [8] and in assay [10] was inactive.
Consider `C/C=C/C=C/C(=O)O`, for which the result in assay [1], in [2], in assay [3], in [4], in assay [5] and in assay [6] was inactive. The compound was called inactive in [7], in assay [8], in assay [9] and in assay [10].
Consider `O=C(N[C@@H](c1ccccc1)[C@@H]1CCCCN1)c1cccc(C(F)(F)F)c1Cl`, for which the AC50 in assay [1] was 50 µM (active); in assay [2] it was 50 µM (active); in assay [3], 12.6 µM (active); in assay [4], 65 µM (active); in assay [6], 84.7 µM (active); in assay [8], 35 µM (active). In assay [10], the half-maximal activity concentration (AC50) is 87.1 µM (active). For the same compound, the compound was called inactive in assay [5] and in assay [7].
Turning to `NCCOCCOCCN`, the compound was classed as inactive in [1], in assay [2], in assay [3], in assay [4], in assay [5] and in [6]. Further, the compound was called inactive in [7], in [8] and in assay [10].
Consider `N[C@@H](Cc1c[nH]c2ccccc12)C(=O)O`, for which the result in assay [1], in assay [2], in [3], in assay [4], in assay [5] and in assay [6] was inactive. Moreover, the outcome in [7], in [8] and in assay [10] was inactive.
On to `CCCCOC(=O)CCCCC(=O)OCCCC`, for which the outcome in [1], in assay [2], in assay [3], in assay [4], in assay [5] and in assay [6] was inactive. In addition, the compound was classed as inactive in assay [7], in assay [8] and in assay [10].
In the case of `Oc1ccccc1O`, the outcome in assay [1], in assay [2], in assay [3], in assay [4], in assay [5] and in assay [6] was inactive. For the same compound, the compound was called inactive in [7], in assay [8] and in [10].
In the case of `Cc1c(C)c2c(c(C)c1O)CCC(C)(COc1ccc(CC3SC(=O)NC3=O)cc1)O2` (configuration not stated), the AC50 was 92.9 µM (active) in assay [1]; 70.9 µM (active) in assay [4]; 25.1 µM (active) in assay [5]; 4.12 µM (active) in assay [6]; 83.9 µM (active) in [7]; 48.5 µM (active) in [8]. The compound was classed as inactive in assay [2], in assay [3] and in assay [10].
As for `CN(C)C(=O)NC1(c2ccccc2)CCN(CC[C@@]2(c3ccc(F)c(F)c3)CN(C(=O)c3ccccc3)CCO2)CC1`, the compound was called inactive in assay [1], in [2], in [4], in assay [7], in assay [8] and in assay [10]. In addition, the AC50 is 27 µM (active) in [3], 47 µM (active) in assay [5] and 31.8 µM (active) in assay [6].
